{"source": "PubChem BioAssay AID602179", "about": "(National Center for Advancing Translational Sciences (NCATS), 2012)", "note": "The campaign covered roughly 390,000 compounds. About 360 (0.092%) were called active. The call rests on the fitted dose curve; in most records, active means well fitted inhibition curve with a large enough effect; inconclusive means small, poorly fitted or top-dose-only effect; inactive means no such curve, though single readings can be large or run the other way. Shown is part of a subset that was picked to be rich in actives. Potency means the concentration at half of the fitted maximal effect.", "data": [{"target": "Isocitrate dehydrogenase [NADP] cytoplasmic (Homo sapiens) (UniProt O75874)", "sequence (O75874 whole entry R132H, stated change not applied)": "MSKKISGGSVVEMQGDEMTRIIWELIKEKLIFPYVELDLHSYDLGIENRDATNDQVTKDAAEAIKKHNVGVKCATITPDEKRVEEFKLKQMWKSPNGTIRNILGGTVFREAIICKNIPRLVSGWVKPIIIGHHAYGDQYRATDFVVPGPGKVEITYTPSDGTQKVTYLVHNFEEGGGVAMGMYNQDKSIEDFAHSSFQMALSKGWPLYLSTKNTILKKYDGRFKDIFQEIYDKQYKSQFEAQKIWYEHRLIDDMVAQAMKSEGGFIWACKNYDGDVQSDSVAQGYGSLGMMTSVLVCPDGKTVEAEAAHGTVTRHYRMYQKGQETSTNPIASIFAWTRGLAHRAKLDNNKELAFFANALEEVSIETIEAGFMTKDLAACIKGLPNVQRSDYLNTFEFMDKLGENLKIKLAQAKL", "experiment": "qHTS for Inhibitors of mutant isocitrate dehydrogenase 1 (IDH1): qHTS; further: nearly all actives have a fitted effect of over 65% in size", "details": "IDH1-R132H enzyme, NADPH consumption, diaphorase/resazurin fluorescence; series mostly up to 76.6 µM; activity change, negative = inhibition: at the top concentration", "source_text": "Unbiased genomic sequencing for 22 glioma genomes found recurrent mutation of isocitrate dehydrogenase 1 (IDH1) on chromosome 2q33-a gene encoding the cytosolic isoform of IIDH1associated with the tricarboxylic acid cycle (TCA) that catalyzes the oxidative decarboxylation of isocitrate, yielding alpha-ketoglutarate and CO2 via NADP+ to NADPH conversion. Subsequent studies confirmed the recurrent IDH mutations in up to 70% of secondary gliomas and in 10% of AML cases. […] This in effect defines IDH1 as an oncogene, and provides an extraordinary opportunity to discover chemical probes against mutant IDH1 that may translate into much needed new therapies for glioma and AML patients. […] NIH Chemical Genomics Center [NCGC] NIH Molecular Libraries Probe Centers Network [MLPCN] MLPCN Grant: DA032129 Assay Submitter (PI): Lenny Dang, Agios Pharmaceuticals\nIDH1-R132H (0.5 ug/mL) was dispensed into black, solid-bottom 1536-well plates at 3 uL/well in 20 mM Tris-HCl (pH 7.5), 150 mM NaCl, 10 mM MgCl2, 4 mM beta-ME, and 0.05% protease-free BSA. Then, 23 nL of compounds or DMSO were delivered to each well using a pin tool. A pre-read was run on the Viewlux to identify fluorescent compounds (540 nm excitation filter, 598 nm emission filter, bodipy mirror and 2 second exposure). After 30 minutes of incubation with compound, 3 uL of substrate mix were dispensed (0.016 mM NADPH, 2 mM alpha-KG, 20 mM Tris-HCl (pH 7.5), 150 mM NaCl, 10 mM MgCl2, and 0.05% protease-free BSA). Plates were spun for 1 min at 1000xg and incubated at room temperature for 80 min. Then 1.5 uL of each detection reagent component for the coupling system were added (0.12 mg/mL diaphorase and 0.072 mM resazurin, each in 20 mM Tris-HCl (pH 7.5), 150 mM NaCl, 10 mM MgCl2, and 0.05% protease-free BSA ) The protein, substrate and two detection components were maintained at 4 °C throughout the screen. Additionally, the substrate and resazurin reagents were protected from light. The plates were measured on an Envision plate reader for fluorescence signal using a 540 nm excitation filter and 590 nm emission filter with 10 flashes. 1x and 0x (no-enzyme) IDH1-R132H enzyme control were used to normalize %Activity of identified inhibitors; 0x enzyme values corresponded to 100% Activity (full inhibition), while 1x IDH1-R132H enzyme values were used to normalize 0%Activity (no inhibition). Concentration-response curves were fitted to the signals arising from the resulting fluorescence. The concentration-effect curves were then classified based on curve quality (r2), response magnitude and degree of measured activity, and compounds were subsequently categorized based on their curve class. […] Keywords: isocitrate dehydrogenase, IDH1, IDH1-R132H, MLSMR, MLPCN, NIH Roadmap, qHTS, NCGC", "values": [{"smiles": "CC(C)(C)c1ccc(S(=O)(=O)Nc2ccc(O)c(Sc3nc4ccccc4s3)c2)cc1", "Potency": "39.8 µM (active)"}, {"smiles": "CC(C)Oc1ccc(NC(=O)c2cc3ccccc3o2)cc1", "activity change, negative = inhibition": "44.4% (inactive)"}, {"smiles": "Cn1c(O)c(C=NCCN2CCNCC2)c(=O)n(C)c1=O", "activity change, negative = inhibition": "3.83% (inactive)"}, {"smiles": "O=C(Nc1ccc(Cl)cc1C(=O)c1ccccc1)c1cc(Cl)cc(Cl)c1", "activity change, negative = inhibition": "-0.857% (inactive)"}, {"smiles": "CCOCCc1c(O)[nH]c(=S)[nH]c1=O", "activity change, negative = inhibition": "0% (inactive)"}]}]}
